In all, about 360,000 compounds went through this assay and about 810 (0.23%) were called active. Shown is part of a subset that was picked to be rich in actives. Unmarked numbers belong to inactive results. Cut-off read from the data, not from the text of the source: active = potentiation above about 50%; inconclusive = mostly about 30% to 49%; inactive = weaker than that.
biological target: D(2) dopamine receptor (Homo sapiens) (UniProt P14416); assay: Beta-Arrestin HTS for Positive Allosteric Modulators of the Human D2 Dopamine Receptor: Potentiators; conditions: DiscoveRx D2 beta-arrestin cells, luminescence, 90 min; hits give high values; 100% = 57 uM dopamine signal
Sequence (P14416 whole entry, looked up): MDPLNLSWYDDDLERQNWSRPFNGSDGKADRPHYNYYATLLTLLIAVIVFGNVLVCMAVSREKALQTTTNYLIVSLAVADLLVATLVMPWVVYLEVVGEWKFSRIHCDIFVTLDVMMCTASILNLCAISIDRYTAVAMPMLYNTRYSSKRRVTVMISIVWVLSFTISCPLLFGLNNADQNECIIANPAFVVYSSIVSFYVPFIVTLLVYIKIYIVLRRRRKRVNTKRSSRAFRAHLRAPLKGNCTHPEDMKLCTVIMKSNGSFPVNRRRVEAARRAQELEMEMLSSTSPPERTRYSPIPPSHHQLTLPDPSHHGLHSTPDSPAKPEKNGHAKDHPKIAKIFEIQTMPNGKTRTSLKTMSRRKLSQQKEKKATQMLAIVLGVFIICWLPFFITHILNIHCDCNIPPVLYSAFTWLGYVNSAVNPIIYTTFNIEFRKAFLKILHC
Description: There is great interest in identifying small molecule ligands for G-protein coupled receptors (GPCRs) as nearly 50% of all FDA-approved drugs target these important receptor proteins. […] Amongst the dopamine receptors (DARs), the D2 is arguably one of the most validated drug targets in neurology and psychiatry. For instance, all receptor-based antiparkinsonian drugs primarily work via stimulating the D2 DAR, whereas all FDA-approved antipsychotic agents are antagonists of this receptor. The D2 DAR is also therapeutically targeted in other disorders such as restless legs syndrome, tardive dyskinesia, Tourette's syndrome, and hyperprolactinemia.
To this end, a miniaturized qHTS screen was developed to be screened against the Molecular Libraries Small Molecule Repository (MLSMR). This assay seeks to identify potentiators against the D2 DAR.
NIH Molecular Libraries Probe Production Network [MLPCN]
NIH Chemical Genomics Center [NCGC]
PI Name: David Sibley, National Institutes of Neurological Disorders and Stroke
DiscoveRx D2 cells were thawed from frozen stock and seeded at 2,100 cells/ 3 uL/well media (DiscoveRx Plating Reagent 2) with MultiDrop Combi dispenser (Thermo Scientific, Logan, UT) onto white tissue culture treated 1536-well Aurora plates (Brooks Automation, Chelmsford, MA) and allowed to attach overnight at 37 deg C, 5% CO2. Next, 23 nL/well of compound solutions in DMSO were added with a pintool transfer (Kalypsis, San Diego, CA). As the positive control, 1 uL/well dopamine (EC100, 57 uM final concentration) diluted in buffer (HBSS + 10 mM HEPES + SMB + 0.1 %Tween-20) was dispensed to 1 column of each plate. EC20 (Dopamine at 50 nM final concentration) was dispensed to the rest of the plate except columns 1 &2 which were used as negative control (EC=0, buffer only), 1 uL/well as well. The cells were stimulated by compounds and dopamine for 90 minutes at 37 deg C, 5% CO2, after which 1.5 uL/well of DiscoveRx detection reagent was added with BioRAPTR FRD dispenser. The detection reagent was prepared by mixing of Galacton Star Substrate, Emerald II solution and PathHunter buffer (supplied by the assay kit) together at 1:5:19 proportion accordingly just prior to dispensing. The plates were incubated at ambient temperature for 1 hour and then the luminescent signal was read on ViewLux plate reader (PerkinElmer, Waltham, MA).

Compound | potentiation
Cc1c2cn[nH]c(=O)c2c(C)n1Cc1ccc(F)cc1 | -5.05%
N/C(=N\OC(=O)N1c2ccccc2Sc2ccccc21)c1ccc(Br)cc1 | 86.3% (active)
CCCCn1c(N)c(N(CCC(C)C)C(=O)c2ccc(COc3ccccc3)o2)c(=O)[nH]c1=O | -0.984%
O=C1NC(c2ccc(-c3ccccc3[N+](=O)[O-])o2)C(C(=O)c2ccc(Cl)cc2)C(O)(C(F)(F)F)N1 (stereo not given) | 55.4% (active)
OCC[C@H]1C[C@@H](O)[C@H](O)[C@@]2(OCCc3ccccc32)O1 | -8.36%
CNc1cnc(-c2cc(OC)c(OC)c(OC)c2)cn1 | 0.325%
COC(=O)CNC(=O)c1ccccc1[N+](=O)[O-] | -2.49%
COc1ccc(C(=O)n2nc(-c3ccc(Cl)cc3)nc2N)cc1OC | -7.87%
C=C(C)CSc1nc(N)c2c3c(sc2n1)CCC3 | -7.64%
Cc1coc2c(O)cc3c(c12)OC1(N2CCCCC2)C(=O)NCCCC31 (stereo not given) | 70.8% (active)
COc1ccc(S(=O)(=O)NC2(C(F)(F)F)N=C3SCCN3C2=O)cc1 (stereo not given) | -9.42%
Cc1cc([N+](=O)[O-])nn1CC(=O)Nc1ccc(Cc2ccncc2)cc1 | -10.7%
N#Cc1ccc(COC(=O)Cn2nnc(-c3ccccc3)n2)cc1 | -0.341%
CCCN(CC1CC1)C(=O)COC(=O)c1ccc(C)cc1O | -24.9%
Cc1cc(C)n(CC(=O)Nc2ccc([N+](=O)[O-])cc2)n1 | 70.7% (active)
COc1ccc(CCNC(=O)CCn2c(=O)c3ccccc3n(CC(=O)NCC3CCCO3)c2=O)cc1OC (stereo not given) | -2.84%
CC(C)NC(=O)C1(C)CCCCCN1C(=O)c1ccc(-c2ccccc2)cc1 (stereo not given) | -9.96%
C[C@@H](NC(=O)[C@@H]1Cc2ccccc2CN1)C(=O)NC1CCCC1 | -3.01%
Cc1c(C=O)c2ccccn2c1C(=O)c1ccncc1 | 13.6%
CCCN(CCc1ccccc1)C1CCc2c(O)cccc2C1 (stereo not given) | 99% (active)
N#C/C(=C\c1ccccc1C(F)(F)F)C(=O)Nc1ccccc1F | 57.7% (active)
CC1(C)NC(=O)N(CC(=O)Nc2cc(C(F)(F)F)cc(C(F)(F)F)c2)C1=O | 1.66%
COc1cccc2c1C(=O)c1c(O)c3c(c(O)c1C2=O)CC(O)(C(C)=NNC(=O)c1ccc(Cl)c(Cl)c1)CC3OC1CC(N)C(O)C(C)O1 (stereo not given) | -9.55%

Compound | potentiation
COc1ccc(N(C(=O)c2cccnc2)S(=O)(=O)c2ccc(OC)c(OC)c2)cc1 | 0.917%
CC1(C)CCSC(/C=C/c2ccccc2)=N1 | -38.8%
COc1ccc(-c2csc(C(O)c3cccc(Cl)c3)n2)cn1 (stereo not given) | -10.4%
CC1(C)CC(=O)C(C=NCc2cccnc2)=C(O)C1 | 0.0734%
O=C(Oc1ccc(Br)cc1C(=S)N1CCOCC1)c1cccc([N+](=O)[O-])c1 | -0.594%
O=C(O)c1ccc(NN=CC2=C(N3CCOCC3)/C(=C/c3ccccc3)CC2)cc1 | 77.1% (active)
CCOC(=O)C1(Cc2cccc(OC)c2)CCN(Cc2csc(C(C)=O)c2)CC1 | -21.6%
O=C1CSC(c2cccc(F)c2)N1c1ccc(O)cc1 (stereo not given) | -4.16%
CCC(C)c1ccccc1NC(=O)CN(C)CC(=O)Nc1ccccc1SC (stereo not given) | 1.68%
COCCCNC(=O)Cn1c(=O)n(Cc2ccccc2Cl)c(=O)c2cc(OC)c(OC)cc21 | -14.1%
Nc1nc(CSc2nnnn2-c2ccccc2)nc(Nc2ccccc2)n1 | 4.76%
CCOCC(=O)Nc1ncc(S(=O)(=O)c2ccc([N+](=O)[O-])cc2)s1 | 24.1%
O=C(CCNS(=O)(=O)c1ccccc1C(F)(F)F)Nc1ccncc1 | 0.0096%
COc1ccccc1Cc1c(-c2ccc(Cl)cc2)nc2ccc(Cl)cn12 | -4.81%
O=C(NC(C(=O)NCCN1CCOCC1)C12CC3CC(CC(C3)C1)C2)C1CCCCC1 (stereo not given) | -3.19%
Cc1ccc(S(=O)(=O)N(CCCN(C)C)Cc2ccc3c(c2)OCO3)cc1 | -10.1%
N#C/C(=C\C1=C(N2CCOCC2)C(=C\c2ccccc2)/CC1)C(=O)Nc1ccccc1F | -1.9%
CC(C)(C)S(=O)(=O)c1ccccc1-c1noc(-c2ccccc2)c1C(N)=O | -4.58%
N/C(=N\OC(=O)c1ccc2c(c1)OCO2)c1ccc(Br)cc1 | 24.5%
COCCn1c(=NC(=O)c2ccccc2[N+](=O)[O-])sc2cc(S(C)(=O)=O)ccc21 | 74.4% (active)
Cc1ccc(S(=O)(=O)NCCc2nnc3ccc(SCc4cccnc4)nn23)cc1 | -34.2%
COC(=O)c1cccnc1NC(=S)NC(C)C | 2.31%
O=C(Nc1ccnn1C1CCN(C/C=C/c2ccc(F)cc2)CC1)C1CCCC1 | -11%

Compound | potentiation
CC(=O)Nc1ccc(S(=O)(=O)Oc2ccc(/C=N/N=C3/NC(=O)C(CC(=O)O)S3)cc2)cc1 (stereo not given) | 1.2%
O=C(COC(=O)c1cc(-c2cccs2)nn1-c1ccccc1)Nc1cc([N+](=O)[O-])ccc1Cl | -0.407%
COC(=O)[C@H]1C[C@H](OC(=O)NCc2ccccc2)[C@@]2(O)CN(S(=O)(=O)c3ccc(C)cc3)CC2[C@H]1C(=O)OC (stereo not given in full) | -0.0644%
CCCCN1C(=S)NC[C@@H]1C(C)CC (stereo not given in full) | -1.6%
COCCNC(=O)C1CCN(C(=O)C2CC(=O)N(c3ccc(C)cc3)C2)CC1 (stereo not given) | -6.43%
CCC(C)CCN1CCN=C1N(C)C (stereo not given) | -8.79%
O=S(=O)(Cc1cc(Cl)nc(-c2cccnc2)n1)c1ccccc1 | 11.9%
COc1ccccc1C(=O)Nc1ccc(OCc2nnc3c4ccccc4c(C)nn23)cc1 | 9.9%
O=C(Nc1cc(F)ccc1F)c1ccc2c(=O)n3c(nc2c1)CCC3 | -9.48%
Cc1ccc(S(=O)(=O)N2CCC3(CC2)OCCO3)c(C)c1 | -6.31%
CNC(=O)/C(C#N)=C/c1c(F)cccc1Cl | 21.1%
S=C(Nc1cccc(Cl)c1)Nc1ccc2cn[nH]c2c1 | 60.4% (active)
Cn1cc(/C=C/C(=O)N2CCCC(C(=O)c3ccc(C(F)(F)F)cc3)C2)cn1 (stereo not given) | -1.59%
COc1ccc(O)c(C(=O)c2cnc3c(c2)c(-c2ccc(F)cc2)c(C#N)c(=O)n3C)c1 | 11.8%
CC(=O)N1CCN(c2ccc(NCc3ccc(C(C)C)cc3)cc2)CC1 | 62.8% (active)
COCCn1c(=O)[nH]c(=O)c2cc(C(=O)c3cc(OC)ccc3O)cnc21 | -0.0764%
COc1ccc(O)c(C(=O)c2cnc3onc(C(C)C)c3c2)c1 | 54.9% (active)
Cc1cc(C)cc(C(=O)N(CCc2ccccc2)C2=CC3CCC(C2)N3C)c1 (stereo not given) | -8.31%
CCOC(=O)CSc1nc2ccc(C)cc2n2cnnc12 | 0.488%
O=C(CCc1ccccc1)Nc1ccc(NC(=O)C2CCCCC2)nc1 | -8.09%
CCOC(=O)c1cc(-c2sc(NC(=O)c3ccccc3)nc2C)n(-c2ccc(Br)cc2)n1 | 2.35%
CCN(CC)P(=O)(Nc1ccc(SC(F)F)cc1)c1ccc(N(C)C)cc1NC(=O)c1ccco1 (stereo not given) | -7.82%
CCC(C)NC(=O)C1CCCN(C(=O)NC2CCCCC2)C1 (stereo not given) | 2.71%

Compound | potentiation
COc1cccc(N2CC(C(=O)NCc3n[nH]c(=O)c4ccccc34)CC2=O)c1 (stereo not given) | -3.09%
COc1ccc(N(CC(=O)NC2CCCCC2)C(=O)CNC(=O)c2ccco2)c(OC)c1 | -8.59%
CCNC(=O)C1(C)CCN(C(=O)c2ccccc2)C1 (stereo not given) | -7.31%
CC(C)S(=O)(=O)c1csc(NC(=O)Nc2ccc(Cl)cc2)c1Cl | -6.65%
CCOc1ccc(N2C(=O)CC(N(CCc3ccc(OC)c(OC)c3)C(=S)Nc3ccccc3)C2=O)cc1 (stereo not given) | -3.21%
COc1cccc(NC(=O)C2(C)CCN2Cc2ccccc2Cl)c1 (stereo not given) | -7.17%
CN(CC(=O)Nc1ccccc1Cl)C(=O)c1ccccc1SCC(=O)N1CCCC1 | -9.34%
CC1(C)CC(=O)C=C(NCCN2CCNCC2)C1 | -7.29%
CC(C)CCNC(=O)c1cccnc1Sc1ccccc1 | -21.6%
COc1ccc(C(C)(O)c2nc(-c3ccc(C)c(C)c3)cs2)cc1 (stereo not given) | -10.5%
CC(C)(C)C(=O)OCc1nc(-c2ccc(O)c(O)c2)cs1 | 70.4% (active)
COC(=O)c1cc(Oc2ccc(S(=O)(=O)N3CCOCC3)cc2[N+](=O)[O-])cc(C(=O)OC)c1 | -0.101%
CC(C)CCNC(=O)C1CCC(CNc2c(N3CCC(C)CC3)c(=O)c2=O)CC1 (stereo not given) | -6.3%
COc1ccc(CCn2ccc(O)c(Cc3ccc(Cl)cc3Cl)c2=O)cc1OC | -38.7%
Nc1nc(SCC(=O)NCCN2CCOCC2)nc2sc3c(c12)CCC3 | -8.51%
CSc1ncnc2c1ncn2CC(=O)C1CCC2C3CCC4=CC(=O)CCC4(C)C3CCC12C (stereo not given) | -2.03%
CCCc1nnc(SCC(=O)N2C(C)CCCC2C)n1CC (stereo not given) | -7.75%
O=C(NCCc1nnc2ccc(SCC(=O)N3CCOCC3)nn12)c1ccccc1 | 1.02%
Cc1ccc2cccc(OCCCOc3ccccc3CO)c2n1 | -2.17%
COc1cccc(CNc2ncc(-c3ccccc3)n2C)c1 | -30.3%
CCOc1ccc(CCNC(=O)CCc2nnc3ccc(N4CCCC4)nn23)cc1OCC | 2.77%
